# Measured values as given in PubChem BioAssay (NCI).
# Where “and” joins values, the source holds several entries; their conditions need not be identical. Equal entries are not always repeated. This is part of a sample that, as a whole, favours compounds with a hit. Of some 83,000 tested, about 20% had one in any assay.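 Treatment: one concentration, 48 hours, 96-well format. Scoring: percent growth, with anything below 10 considered active.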 Calls of active or inactive are those of the source.
# System: HCC-2998 colon
# Assay: NCI-60 one-dose screen, 48 h (100 = growth as untreated, 0 = no growth, -100 = all killed)
# Conditions: 1 µM
# Experimental: Growth inhibition of the HCC-2998 human tumor cell line is measured as a screen for anti-cancer activity. Cells are grown in 96 well plates and exposed to the test compound for 48 hours. Compounds are tested at a single concentration, which is 10^-5 M for most compounds. The reported endpoint is percent growth (GI% or GIPRCNT), where numbers from 0 - 100% represent growth inhibition, and numbers from -100% - 0 represent cell death. For example, a value of 40 represents 60% growth inhibition. A value of 0 means no net growth occurred over the course of the experiment. A value of -40 indicates 40% of cells at the beginning of the experiment died by the end of the experiment. A value of -100 means all cells are dead at the end of the experiment.
# NCI-60 Human Tumor Cell Lines Screen was performed using the standard one-dose NCI protocol, which is described in more detail at https://dtp.cancer.gov/discovery_development/nci-60/default.htm.
# Compounds with GIPRCNT values below 10 were considered active. Activity score was based on GIPRCNT using the following formula: […]
# Score is 0 for GIPRCNT values of 100 or above, 50 for GIPRCNT values of 0, and 100 for GIPRCNT values of -100.
row,Structure (SMILES),growth
1,CC/C(=C(/c1ccc(O)cc1)c1ccc(OCCN(C)C(=O)CCOCCNC(=O)Cc2ccc3c(c2)CN([C@@H]2CCC(=O)NC2=O)C3=O)cc1)c1ccccc1,97.3% (inactive)

# Same assay, conditions: 10 µM
row,Structure (SMILES),growth
1,CC/C(=C(/c1ccc(O)cc1)c1ccc(OCCN(C)C(=O)CCOCCNC(=O)Cc2ccc3c(c2)CN([C@@H]2CCC(=O)NC2=O)C3=O)cc1)c1ccccc1,78.3% (inactive)

# Same assay, conditions: 10 µM unless noted
row,Structure (SMILES),growth
1,COc1ccc(Nc2nnc(-c3c[nH]c4ccccc34)o2)cc1,108% (inactive)
2,COc1cc(/C=C/C(=O)c2cnn(-c3cc(=O)[nH]c4ccccc34)c2C)cc(OC)c1OC,-1.51% (active)
3,CN1CCN(C(=O)Oc2cc3c(c4ccccc24)[C@H](CCl)CN3C(=O)c2cc3cc(OCCCN4CCC4)ccc3[nH]2)[C@H]2CSSC[C@H]21,-47% (active)
4,Cc1cccc(C)c1Nc1nnc(-c2c[nH]c3ccccc23)o1,119% (inactive)
5,Nc1nc(-c2ccccc2)c(N=Nc2ccc(Cl)cc2Cl)s1,-87.7% (active)
6,COc1cc(/C=C/C(=O)c2cnn(-c3cc(=O)[nH]c4ccc(Br)cc34)c2C)cc(OC)c1OC,-96.8% (active)
7,O=C1C=CC(=CC=C2N(Cc3ccc4ccccc4c3)c3ccccc3N2Cc2ccc3ccccc3c2)C=C1,21.1% (inactive) and 33.1% (inactive)
8,O=C1CC(c2ccc(I)cc2)OC2C=Cc3ccccc3C12 (stereo not given),117% (inactive)
9,O=C(Nc1nc2ccccc2s1)Nc1ccccc1Cl,97.3% (inactive)
10,O=C(c1ccc(O)cc1)C1[C@H](c2ccccc2Br)[C@@H](c2ccccc2)NC12C(=O)Nc1ccccc12 (stereo not given in full),-7.94% (active)
11,CC[C@@]12CC(C(=O)OC)=C3Nc4cc5c(cc4[C@@]34CCN(C[C@H]3O[C@H]31)[C@@H]24)[C@@H]1[C@H](O5)[C@@H](O)[C@@]2(CC)CC(C(=O)OC)=C3Nc4cc(O)ccc4[C@@]34CCN1[C@@H]24,-85.4% (active)
12,FC(F)(F)c1cc2c(Cl)ncnc2n1CCN1CCCCC1,-75.1% (active)
13,COc1cccc(/C=C/c2nc3ccccc3c(=O)n2CC(=O)Nc2ccccc2)c1,89.8% (inactive)
14,O=C1NC(=NC23CC4CC(CC(C4)C2)C3)N/C1=C\c1ccc2ncccc2c1,22.7% (inactive)
15,COc1ccc2[nH]cc(-c3cc4nc(-c5cn(C)c6ncccc56)cc(N)n4n3)c2c1,-96.5% (active)
16,CCN(C(=O)CN1C(=O)/C(=C/c2ccco2)SC1=S)C1CCS(=O)(=O)C1 (stereo not given),106% (inactive)
17,N#Cc1ccc(C(=O)NNC(=O)CSc2nc3sc4c(c3c(=O)n2-c2ccc(Cl)cc2)CCCC4)cc1,96.1% (inactive)
18,COc1ccc(C(=O)/C=C/c2ccc3c(c2)OCCO3)cc1S(N)(=O)=O,99.1% (inactive)
19,CCCCNc1ccc2c3c(cccc13)C(=O)N(NCC(O)COc1ccc3c(C)cc(=O)oc3c1)C2=O (stereo not given),104% (inactive)

row,Structure (SMILES),growth
1,CS(=O)(=O)Nc1cc(-c2ccc3ncnc(N4CCc5cc(F)c(Cl)cc54)c3c2)cnc1Cl,16.5% (inactive)
2,Cc1nn(-c2ccccc2)c2nc(C)n(C(=O)N/N=C/c3cccc([N+](=O)[O-])c3)c(=O)c12,113% (inactive)
3,CN(C)c1ccc(/C=C/c2n(Cc3ccc4ccccc4c3)c3ccccc3[n+]2Cc2ccc3ccccc3c2)cc1,-89.1% (active)
4,CS(=O)(=O)Nc1cc(-c2ccc3ncnc(Nc4ccc(OCc5cccnc5)c(Cl)c4)c3c2)cnc1Cl,-60.4% (active)
5,Cn1cc(-c2cc(N)n3nc(-c4c[nH]c5ccccc45)cc3n2)c2cc(F)ccc21,-65.5% (active)
6,O=C1CCC(N2C(=O)c3cccc(NCCOCCOCCOCCC(=O)NCCCC(=O)NC(c4ccc5c(c4)OCO5)c4cc(Cl)c5cccnc5c4O)c3C2=O)C(=O)C1 (stereo not given),30% (inactive)
7,c1ccc(CSc2nnc(-c3ccc4nc(-c5ccccc5)[nH]c4c3)o2)cc1,62% (inactive)
8,Cc1ccc(O)cc1Nc1nc(SCCN2CCOCC2)nc2c1cnn2CC(Cl)c1ccc(Br)cc1 (stereo not given),1.63% (active)
9,C=CCSc1nnc(-c2c(C)nc3sccn23)o1,110% (inactive)
10,O=C(c1ccc(Cl)cc1)C1[C@H](c2ccccc2Cl)[C@@H](c2ccccc2)NC12C(=O)Nc1ccccc12 (stereo not given in full),-46.2% (active)
11,CC1=C(C(=O)OC(C)C)C(c2ccc(O)cc2)NC(=O)N1 (stereo not given),111% (inactive)
12,COc1ccc2ccccc2c1/C=C1\SC(=Nc2ccc(O)cc2)NC1=O,-0.301% (active)
13,CCC(=O)c1cc(C(=O)OC)c2ccc3c4ccccc4ccc3n12,99.8% (inactive)
14,Clc1ccc(CNc2nc(SCCN3CCOCC3)nc3c2cnn3CC(Cl)c2ccc(Br)cc2)cc1 (stereo not given),30.9% (inactive)
15,O=C1NC(=S)/C(=C/c2cn(-c3ccccc3)nc2-c2ccccc2)S1,29.2% (inactive)
16,COc1cccc(-c2ccc(/C=N/NC(=O)c3[nH]c4ccc(Br)cc4c3-c3ccccc3)s2)c1,5.11% (active)
17,O=C1Nc2cc(-c3ccc(NS(=O)(=O)c4ccc([N+](=O)[O-])cc4)cc3)ccc2/C1=C/c1ccc[nH]1,32.2% (inactive)
18,CN1C(=O)C(O)(CC(=O)c2cc3ccccc3oc2=O)c2ccccc21 (stereo not given),109% (inactive)
19,Clc1ccc(Nc2nnc(-c3c[nH]c4ccccc34)o2)cc1,74.5% (inactive)
